Reference: PubChem BioAssay (EPA / NIEHS)
Values joined by “and” are separate entries in the source; they are usually repeats but may differ in a detail not shown here. Equal values may be shown once. Where a structure was tested more than once in an assay, its records may differ in their call. Active and inactive are the calls of the source. Rule for the calls: active = hit-call score of the fitted dose curve at least 0.9, where 1 is the maximum; inactive = score below 0.9.

Test: ATG_CRE_CIS: Attagene CIS-FACTORIAL HepG2 Assay for human cAMP Responsive Element (CRE) binding protein 3 (AID 2282926)
Conditions: HepG2 CRE cis-reporter, Attagene multiplexed mRNA; actives raise or lower the signal
Procedure: ATG_CIS is a cell-based, multiplexed-readout assay that uses HepG2, a human liver cell line, with measurements taken at 24 hours after chemical dosing in a 24-well plate.ATG_CRE_CIS is one of 52 assay component(s) measured or calculated from the ATG_CIS assay. It is designed to make measurements of mRNA induction, a form of inducible reporter, as detected with fluorescence intensity signals by Reverse transcription polymerase chain reaction (RT-PCR) and Capillary electrophoresis technology.Data from the assay component ATG_CRE_CIS was analyzed into 1 assay endpoint. This assay endpoint, ATG_CRE_CIS, was analyzed with bidirectional fitting relative to DMSO as the negative control and baseline of activity. Using a type of inducible reporter, measures of mRNA for gain or loss-of-signal activity can be used to understand the reporter gene at the transcription factor-level as they relate to the gene CREB3. Furthermore, this assay endpoint can be referred to as a primary readout, because this assay has produced multiple assay endpoints where this one serves a reporter gene function. To generalize the intended target to other relatable targets, this assay endpoint is annotated to the dna binding intended target family, where the subfamily is basic leucine zipper.
Human liver HepG2 cells are transiently transfected with multiple reporter transcription units (MRTUs) in 6-well plates using FuGene 6 reagent (Roche; 3 ml FuGene/1 mg DNA). The MRTU constructs are regulated by a cis-regulating element (promoter). […] A major difference between the CIS and TRANS system is that in CIS activities of endogenous TFs are measured, whereas the TRANS assay evaluates changes in activities of exogenous, chimeric NR-Gal4 proteins. […] At the end of 24 hour incubation, total RNA was isolated using TriZol reagent (Invitrogen). The isolated RNA is then reverse-transcribed using oligo(dT) primer and Mo-MLV reverse transcriptase (Invitrogen) with DNAse I (Ambion) treatment for 30 min. The one-tenth of the produced cDNA was amplified by PCR using Taq DNA polymerase (Invitrogen) and two reporter sequence-specific primers. The PCR products were fluorescently labeled by primer extension with 6-arboxyfluorescein (6-FAM) 5'-labeled reporter sequence-specific primer (2 min at 95 C, 20 s at 68 C and 10 min at 72 C) and these products were digested with 5U of HpaI (New England Biolabs) for 2h at 37 C. The fragments were purified using Qiaquick PCR columns (Qiagen), analyzed on an ABI 3130xL genetic analyzer (Applied Biosystems) with peak positions identified by using a set of X-rhodamine (ROX)-labeled MapMarker1000 molecular weight standards (BioVentures). The raw capillary electrophoresis data was processed using Attagraph software (Attagene).

Compound	outcome	AC50
CC1(C)NC(=O)N(c2ccc([N+](=O)[O-])c(C(F)(F)F)c2)C1=O	inactive	0.00911 µM (active)
C[C@]12CC[C@@H]3c4ccc(O)cc4CC[C@H]3[C@@H]1CCC2=O	inactive	
CO[C@H]1/C=C/O[C@@]2(C)Oc3c(C)c(O)c4c(O)c(c(/C=N/N5CCN(C)CC5)c(O)c4c3C2=O)NC(=O)/C(C)=C\C=C\[C@H](C)[C@H](O)[C@@H](C)[C@@H](O)[C@@H](C)[C@H](OC(C)=O)[C@@H]1C	inactive	
CC(C)(C)c1csc(-c2cc3cc(OCc4ccccc4CC(=O)O)ccc3o2)n1		54.3 µM (active)
CCCCOC(=O)c1ccc(O)cc1	inactive	72.6 µM (active)
CC/C(=C(/CC)c1ccc(O)cc1)c1ccc(O)cc1	inactive	15.9 µM (active)
Cc1ccc(C(C)C)cc1	inactive	
Cc1c2ccccc2c(C)c2c1ccc1ccccc12	inactive	
CC(O)CC(C)(C)O (stereo not given)	inactive	
OCCO	inactive	
CCCCCCCCCCCCO	inactive	
c1ccc2n[nH]nc2c1	inactive	
CC[C@H](NC(=O)c1cc(F)ccc1NS(=O)(=O)c1cccc2cccnc12)c1ccccc1	inactive	
c1ccc2ccccc2c1	inactive	
CC1=CC(=O)/C(=C(/C)O)C(=O)O1	inactive	
CCCOC(=O)c1cc(O)c(O)c(O)c1	inactive	
Cc1cn([C@H]2C[C@H](N=[N+]=[N-])[C@@H](CO)O2)c(=O)[nH]c1=O	inactive	
Cc1ccc2oc(CN(Cc3ccccc3)C(=O)Nc3c(F)cc(F)cc3F)c(-c3ccc(Cl)cc3)c2c1	inactive	

Compound	outcome	AC50
CCCCCCCC[Si](OCC)(OCC)OCC	inactive	54.5 µM (active)
Clc1cc(Cl)c2c(c1)N=C1CCCCCN1C2	inactive	
O=C1c2ccccc2C(=O)N1CCc1noc(-c2ccc(CN3CCCCCC3)s2)n1	inactive	
CCCCCCCCCCCC[N+](C)(C)C	inactive	
Cc1cccc2ccccc12	inactive	
CCCCCCCCOC(=O)c1cc(O)c(O)c(O)c1	inactive	
CCN(CC)C(=O)c1cc(S(=O)(=O)Cc2ccccc2)c(N2CCC(c3ccccc3)CC2)cc1N(CC)CCN(C)C	inactive	
CC(C)(c1cc(Br)c(O)c(Br)c1)c1cc(Br)c(O)c(Br)c1		46 µM (active) and 44.2 µM (active)
CCCCOC(=O)CC(CC(=O)OCCCC)(OC(C)=O)C(=O)OCCCC	inactive	
CC(=O)N1CCN(c2ccc(OC[C@H]3CO[C@](Cn4ccnc4)(c4ccc(Cl)cc4Cl)O3)cc2)CC1		20.7 µM (active)
CCCC(=O)OCCC(C)C	inactive	
CCCCCCCCCC(=O)O	inactive	
OC12N=C(c3ccccc3)SC1Cc1cc(Cl)ccc12 (stereo not given)	inactive	
CCOC(=O)O[C@H](C)OC(=O)c1ccc2c(c1)cc(C(=O)NC1CCN(C(C)C)CC1)n2Cc1cc(-c2ccc(Cl)s2)on1	inactive	
Cc1oc2c(NC(=O)c3c(Cl)cccc3Cl)cccc2c1C(C)(C)O	inactive	
CCN(Cc1cccnc1)C(=O)c1cccc(Cl)c1[C@]1(C)C(=O)N(Cc2ccc(OC)cc2OC)c2ccc(Cl)cc21		10.8 µM (active)
O=c1ccc2ccccc2o1	inactive	
CC[C@@H]1C[C@H](N(Cc2cc(C(F)(F)F)cc(C(F)(F)F)c2)C(C)=O)c2cc(C(F)(F)F)ccc2N1C(=O)OC(C)C	inactive	
